About 530 (0.96%) of roughly 55,000 compounds were called active. Inconclusive results (about 7%) are left out. The full list was thinned out, with actives kept by preference. A number with no mark means an inactive call. Calls follow the shape of the dose curve; as a rule, active = well fitted cell-killing curve with a large enough effect; inconclusive = small, poorly fitted or top-dose-only effect; inactive = no such curve, though single readings can be large or run the other way.
assay: qHTS Screen for Compounds that Selectively Target Cancer Cells with p53 Mutations: Cytotoxicity of p53 Null Cells at the Nonpermissive Temperature; conditions: H1299 p53-null (neo) cells, 39C, ATPlite viability, 24 h; series mostly up to 46.1 µM; activity, negative = cell killing: at the top concentration; also: nearly all actives have a fitted effect of over 50% in size;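 as to activity, negative = cell killing: 0% = DMSO only and -100% = full killing by 100 µM tamoxifen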
From the text: NIH Chemical Genomics Center [NCGC] NIH Molecular Libraries Screening Centers Network [MLSCN] MLSCN Grant: 1 X01 MH079844-01 Assay Submitter (PI): Dr. SUN, YI, University of Michigan NCGC Assay Overview: Synthetic Lethal Screen for Compounds to Kill Cancer Cells with p53 Mutation. Tumor suppressor gene p53 serves as a major cellular barrier against tumorigenesis. […] The goal of this screening is to identify small molecule probes that selectively kill cancer cells with mutations in p53. This screening was carried out using two lines of H1299 lung cancer cells. The H1299-p53 A138V line express a temperature sensitive p53 mutant (p53ts) in which the mutant p53 protein (A138V) is in the mutant confirmation when grown at 39C (the nonpermissive temperature) and in the wild type conformation when grown at 32C (the permissive temperature). A H1299-neo line (p53 null) grown at both 39C and 32C were used as counter-screens to filter out false positive associated with temperature shifting. The small molecular compounds that selectively target mutant p53-containing cancer cells were selected as candidate probes for further study. A cytotoxicity assay based on the measurement of ATP contents in cells was used in this screen. Concentration-responses of all the compounds in the library collection were determined in qHTS using the cell lines and temperature conditions as above.
NCGC Assay Protocol Summary: Both the H1299-p53A138V and H1299-neo cell lines were provided by Dr.Yi Sun, a PI at the University Michigan. The cells were maintained and cultured at 37C. The resuspended frozen cells were used to plate the cells in the 1536-well assay plates at a density of 600 cells per well in 5 ul medium. The assay plates with the cells were incubated at 37C for 16 to 30 hours before the experiments. The library compounds in DMSO solution were added to the cells in assay plates and incubated 24 hours at 39C (for mutant p53 conformation) or 32C (for normal p53 conformation as control). An ATP_lite assay kit (PerkinElmer) was used to determine the cell viability. Tomaxifen (100uM) was used as the positive control for cell killing. Data were normalized to the controls for basal activity (DMSO only) and 100% killing (100uM tamoxifen). AC50 values were determined from concentration-response data modeled with the standard Hill equation. P53 assay protocol: 1. Reagent; 5 uL H1299-p53A138V or H1299-neo cell cells/well 2. Time; overnight; 37C incubation 3. Compounds; 23 nL; 5.9 nM to 46 uM 4. Controls; 23 nL; Tamoxifen 100 uM 5. Time; 24 hr; 39C incubation 6. Reagent; 3 uL; ATP_Lite reagent 7. Time; 20 min; Room Temperature 8. Detection; Luminescence; Viewlux plate reader Keywords: p53, synthetic lethal, cancer, cell viability, cytotoxicity, H1299 cell line, luminescence, MLSMR, MLSCN, NIH Roadmap, qHTS, NCGC
Potency is read from the fitted curve at half-maximal effect.

SMILES	activity, negative = cell killing	Potency
CSc1ccccc1NC(=O)CCS(=O)(=O)c1nc(-c2cccs2)cc(C(F)(F)F)n1	133%	
COc1ccc(C(=O)Nc2onc3c2CCCC3)cc1		7.94 µM (active)
CCOC(=O)c1ccc(NC(=O)Cn2cc(S(=O)(=O)Cc3ccccc3F)c3ccccc32)cc1	-3.04%	
COc1ccc(NC(=O)CN2C(=O)C(c3ccccc3)=NC23CCCCCC3)cc1OC	23.8%	
COc1cc(-c2cc3n(C)c(C)c(CCC(=O)Nc4ccc(F)cc4)c(=O)n3n2)cc(OC)c1OC	-1.61%	
O=C(COC(=O)CSc1nnc(-c2ccc(Cl)cc2)o1)Nc1cc(Cl)cc(Cl)c1	0.272%	
O=C(NC1CCN(C(=S)NCc2ccco2)CC1)c1ccc(F)cc1	5.38%	
Cn1c(=O)c(=O)n(C)c2cc(NC(=O)c3ccccc3Br)ccc21	-25.1%	
Cc1ccc(C)c(Cn2c(CCCNC(=O)C3CCCCC3)nc3ccccc32)c1	9.17%	
Cc1ccccc1C(=O)Nc1cc(C)c(O)c(-c2nc3ccccc3o2)c1	-18%	
CCn1c(CNC(=O)c2ccccc2)nnc1SCC(=O)N1CCN(c2ccccc2)CC1	6.06%	
Cc1cc(C)cc(OC(C)C(=O)Nc2nc3c(s2)CCCC3)c1 (stereo unspecified)	7.6%	
COc1cccc(CNC(=O)C(=O)NCC(c2cccs2)S(=O)(=O)c2ccccc2)c1 (stereo unspecified)	-16.5%	
COc1cc(C(=O)Nc2ccc(-n3c(C)nc4ccccc4c3=O)cc2)cc(OC)c1OC	19%	
COc1ccc(CCN2C(=O)C3CC=C(C)CC3C2=O)cc1OC (stereo unspecified)	9.02%	
O=C(/C=C/c1cn(CC(O)CN2CCc3ccccc32)c2ccccc12)c1ccc(Br)cc1 (stereo unspecified)	-12.6%	
COc1ccccc1-c1cc(C(F)(F)F)nc(S(=O)(=O)CCCC(=O)Nc2cc(C)ccc2O)n1		22.4 µM (active)
COc1ccccc1OCC(=O)Nc1nnc2n1CCS2	17%	
CCN1C(=O)c2ccccc2Sc2ccc(NC(=O)Cc3ccc(OC)cc3)cc21	-3.19%	
CCC(CC)C(=O)N1CCc2cc(OC)c(OC)cc2C1COc1ccc(F)cc1 (stereo unspecified)	35.1%	
COc1ccc(-c2nnc(SCc3cccnc3)o2)cc1	-29.7%	

SMILES	activity, negative = cell killing	Potency
CCc1ccccc1N1C(=O)CN(S(=O)(=O)CC)CC1(C)C(=O)NC1CCCCC1 (stereo unspecified)	2.03%	
CC(NC(=S)Nc1ccccc1)C1COc2ccccc2O1 (stereo unspecified)	-2.56%	
O=C(Nc1cccc(F)c1)c1coc(=O)c(Br)c1	22%	
O=[N+]([O-])c1ccc(N2CCN(S(=O)(=O)c3ccccc3)CC2)cc1N1CCc2ccccc2C1	39.8%	
CCCS(=O)(=O)c1ncc(Cl)c(C(=O)Nc2scc(-c3ccccc3)c2C(=O)OCC)n1	-27.2%	
C/C(CC(=O)Nc1ccc(Cl)cc1)=N\NC(=O)C(=O)NCCO	-7.37%	
CCOc1ccc(NC(=O)c2ncoc2-c2ccco2)cc1		5.01 µM (active)
Cc1ccc(NC(=O)C(=O)NCc2ccc(/C=N/NC(=O)c3c(C)nc4cc(C)ccn34)o2)cc1	8.36%	
CCOc1ccc(NC(=O)c2cnn(-c3ccccc3)c2-n2cccc2)cc1	59.1%	
O=C1N(c2ccc(Cl)cc2)C(c2ccc(Cl)cc2)N2CCCN12 (stereo unspecified)	-0.885% [at 1.84 µM]	
Cc1ccccc1NC(=O)c1c(NC(=O)c2ccccc2F)sc2c1CCC(C)C2 (stereo unspecified)	3.45%	
CC1=C(c2ccc(C)cc2)S(=O)(=O)NC1=NCCCN1CCN(c2cc(C)ccc2C)CC1	-8.74%	
COc1ccc(CCNC(=O)/C(C#N)=C2\N=C(NC(=O)c3cccs3)c3ccccc32)cc1	-0.547%	
CCc1nn(CCCC(=O)NCc2ccc(C)cc2)c(=O)c2cc3occc3n12	-21.6%	
CCOc1cccc2c1N[C@@H](c1ccc(C(=O)O)cc1)[C@H]1CC=C[C@@H]21	2.51%	
CCOC(=O)c1ccc(NC(=O)Cn2c(=O)cc(C)c3c(C)nn(-c4cccc(F)c4)c32)cc1	-0.639%	
COc1ccccc1NC(=O)c1cc(S(=O)(=O)NCCc2ccccc2)ccc1F	10.5%	
Cc1cccc(NC(=O)Cn2nc(-c3ccc(Cl)cc3)c3ccccc3c2=O)c1	1.82%	
Cc1ccc2nc(CN3CCN(S(=O)(=O)c4ccc(C)c(C)c4)CC3)oc2c1	-11.2%	
Oc1c(C(c2ccc(F)cc2)N2CCN(Cc3ccccc3)CC2)sc2nc(-c3ccco3)nn12 (stereo unspecified)	8.44%	
COc1ccc(NC(=O)Cn2c(=O)n(CCC(C)C)c(=O)c3cccnc32)cc1Cl	-16.3%	

SMILES	activity, negative = cell killing	Potency
COc1ccc(-c2cc3ccc(OCc4nn[nH]n4)cc3oc2=O)cc1		10 µM (active)
COc1cccc(N2CCN(S(=O)(=O)c3cc(Br)cc4c3N(C(=O)C3CC3)CC4)CC2)c1	-22.6%	
CN(C(=O)c1c(Cl)cnn1C)C12CC3CC(CC(C3)C1)C2	17.1% [at 1.84 µM]	
Cc1ccc(S(=O)(=O)NC2(C(F)(F)F)NC(=O)N(CCc3ccccc3)C2=O)cc1 (stereo unspecified)	0.252%	
CCCCN(CCCNC(=O)c1cc(Nc2ccccc2OC)nc2ccccc12)c1ccccc1	-2.39%	
CCc1ccccc1N(C)C(=O)C1CCCN(c2ncnc3onc(-c4ccc(F)cc4)c23)C1 (stereo unspecified)	-13.8%	
CCCn1ccc2c(OCC(=O)NCc3ccc(F)cc3)cccc2c1=O	-11.4%	
CCOC(=O)c1cc2c(=O)n3ccccc3nc2n(CC2CCCO2)c1=NC(=O)c1ccc(C(C)(C)C)cc1 (stereo unspecified)	10.4%	
COc1cc(OC)c(C(=O)Nc2ccccc2-c2ccccc2)cc1OC	18.9% [at 1.84 µM]	
N#Cc1c(-c2ccc(F)cc2)cc(C2CC2)nc1SCC(=O)c1cccs1	-5.05% [at 1.84 µM]	
CCC(C)NC(=O)Cn1c(=O)n(-c2ccc(Cl)cc2)c(=O)c2c3c(sc21)CCCC3 (stereo unspecified)	13.8%	
COc1ccc(CCNc2nc(-c3ccc(F)cc3)cc(C(F)(F)F)n2)cc1OC	-13.6%	
COc1ccc(OCCn2cc(C(=O)C3CCCCC3)c3ccccc32)cc1	-24.1%	
COc1ccc(C2(CNC(=O)C(c3ccccc3)c3ccccc3)CCOCC2)cc1OC	-10.5%	
CCSc1ncc(Cl)c(C(=O)Nc2cc(C)ccc2C)n1	-0.257%	
COc1cccc2c1cc1c(=O)n(CC(=O)N3CCN(c4cccc(Cl)c4)CC3)nc(C)n12	-8.53%	
CC1=C(c2ccc(Cl)cc2)S(=O)(=O)N=C1N1CCN(c2cc(C)ccc2C)CC1	-12.3%	
Cc1ccc(O)c(NC(=O)CCS(=O)(=O)c2nc(-c3ccc4c(c3)OCO4)cc(C(F)(F)F)n2)c1	68.3%	
CCCS(=O)(=O)Nc1cccc(-c2cn3ccsc3n2)c1	-16.7%	

Reference: PubChem BioAssay AID904 (National Center for Advancing Translational Sciences (NCATS), 2007)
